This is an account of results in PubChem BioAssay (Tox21).

Inconclusive results are not listed. A call without a number means that no potency is given here. Activity calls are given as the source filed them. The call rests on the fitted dose curve; in most records, active means well fitted activation curve with a large enough effect in the signal ratio in the repeat runs (not every such curve was filed as active); inconclusive means weak or mixed curves, or effect the other way; inactive means flat fitted curve, though single readings scatter; the % refers to the signal ratio.

The assay in a line: qHTS assay to identify small molecule agonists of the endoplasmic reticulum stress response signaling pathway (AID 1159516). The settings on record: ESRE-bla HeLa, ER stress beta-lactamase reporter, 5 h; series mostly up to 61 µM. The source says: National Center for Advancing Translational Sciences [NCATS]
NIH Chemical Genomics Center [NCGC]
U.S. Environmental Protection Agency [EPA]
National Institutes of Environmental Health Sciences [NIEHS]
National Toxicology Program [NTP]
U.S. Food and Drug Administration [FDA]
Endoplasmic Reticulum (ER) plays an important role in cellular signaling, protein folding/maturation, stress response, lipid biosynthesis, calcium storage and release etc. Under stress conditions, proteins in ER misfold or unfold, and leading to the expression of ER stress responsive genes. ER stress has been associated with a variety of pathophysiological conditions such as cancer, inflammation, neurodegenerative diseases, diabetes, ischemic heart disease etc. To identify the compounds that induce ER stress response, an ER stress reporter cell line, CellSensor ESRE-bla HeLa (Life Technologies, Carlsbad, CA) containing a beta-lactamase reporter gene under control of the Endoplasmic reticulum Stress Response Element (ESRE) was used to screen Tox21 10K compound library.
Tox21 Assay Protocol Summary:
ESRE-bla HeLa cells were dispensed at 1,500 cells/6 uL of assay medium per well into black wall/clear-bottom 1536-well plates using a Multidrop Combi (ThermoFisher Scientific, Waltham, MA) dispenser. After the assay plates were incubated at 37 C and 5% CO2 for an overnight, 23 nL of compounds dissolved in DMSO, positive controls or DMSO only was transferred to the assay plate by a Pintool station (Kalypsys, San Diego, CA). The assay plates were incubated at 37 C and 5% CO2 for 5 hr. One uL of LiveBLAzer B/G FRET substrate (Life Technologies) was added using a Flying Reagent Dispenser (Aurora Discovery, San Diego, CA) and the plates were incubated at room temperature for 2 hr. Fluorescence intensity (405 nm excitation, 460 nm and 530 nm emissions) was measured using an Envision plate reader (PerkinElmer, Shelton, CT).
In the case of `O=C(O)Cc1c(Cl)ccc(Cl)c1Cl`, the Potency entry is “inactive”. The same measure for `CCNC(=O)C(C)OC(=O)Nc1ccccc1` (stereo not given): “inactive”. For `NNC(=O)CCCCC(=O)NN`, the Potency result is “inactive”.

As for `CC/C=C/CCCCCCCCCCOC(C)=O`, the Potency result is “inactive”. In the case of `O=C(c1ccccc1)c1cccc(O)c1`, the Potency entry is “inactive”. Turning to `Cc1ccc(S(=O)(=O)NC(=O)NN2CC3CCCC3C2)cc1` (stereo not given), the Potency result was “inactive”. Take `O=C(O)COc1ccc2ccccc2c1`: the Potency result is “inactive”. As to `O=C(O)Cc1ccccc1Oc1ccc(Cl)cc1Cl`, the Potency result is “inactive”. Turning to `CC(C)c1cc(C(C)C)cc(C(C)C)c1`, the Potency result is “inactive”. The entry for `CCO/C=C1\N=C(c2ccccc2)OC1=O` is “inactive”; for `O=C1CCCc2c(O)cccc21` it is “inactive”; for `C=CCN(CC=C)CC=C` it is “inactive”. The same measure for `CN(C)c1ccncc1`: “inactive”; for `COc1cc(OC)cc(OC)c1`: “inactive”; for `C[Si](C)(C)O[Si](O)(O)O`: “inactive”. Turning to `CC(=O)SCC(CC(=O)c1ccc(C)cc1)C(=O)O` (stereo not given), the Potency entry was “inactive”.

Take `CCOC(=O)CC`: the Potency entry was “inactive”. As for `Cc1nc2ccc(Cl)cc2[nH]1`, the Potency result was “inactive”. Consider `CCN1CCN(C(=O)N[C@@H](C(=O)N[C@@H]2C(=O)N3C(C(=O)O)=C(CSc4nnnn4C)CS[C@H]23)c2ccc(O)cc2)C(=O)C1=O`, for which the Potency result was “inactive”.

For the compound `CCCCS`, the Potency result was “inactive”. Turning to `CCOc1ccccc1OCCN[C@H](C)Cc1ccc(OC)c(S(N)(=O)=O)c1`, the Potency entry was “inactive”. The entry for `C=CCOC(=O)CCCCCCCC` is “inactive”; for `c1coc(Cn2cccc2)c1` it is “inactive”.

On to `CCCCCCCC(=O)N(C)C`, for which the Potency entry was “inactive”. The same measure for `Nc1cc(S(=O)(=O)O)ccc1O`: “inactive”; for `Cc1ccc(NC(N)=O)cc1`: “inactive”. The same measure for `CC1(C)S[C@@H]2[C@H](NC(=O)Cc3ccccc3)C(=O)N2[C@H]1C(=O)O` (tested in a mixture with another compound): “inactive”; for `CCCCC(CC)CCC(CC(C)C)OS(=O)(=O)O` (stereo not given): “inactive”. As for `O=C(CCBr)N1CCN(C(=O)CCBr)CC1`, the Potency entry is “inactive”. On to `C/C(=N\O)c1ccc(OCC(=O)N2CCCCC2)cc1`, for which the Potency entry was “inactive”.

Consider `CCCCN1C(=O)c2ccccc2C1=O`, for which the Potency entry was “inactive”. The same measure for `CC(C)C(=O)Nc1cccc(C2CN3CCSC3=N2)c1` (stereo not given): “inactive”. As to `C=CCCCCCCCCCCCCCC`, the Potency result is “inactive”. On to `C[C@@H]1CCC[C@H](C)N1CCCC(O)(c1ccccc1)c1ccccn1` (stereo not given in full), for which the Potency result is “inactive”. The entry for `CCCCOCCCC` is “inactive”; for `C/C=C/C(=O)CCCC` it is “inactive”; for `CCc1ncc(C)[nH]1` it is “inactive”.

On to `CO/N=C(\C(=O)O)c1csc(NC(=O)CCl)n1`, for which the Potency result was “inactive”. Regarding `CCCCc1ccc(Cl)cc1`, the Potency entry is “inactive”. The entry for `CC(=O)c1c(C)cc(C(C)(C)C)cc1C` is “inactive”.
